Reference: PubChem BioAssay (EPA / NIEHS)
Where “and” joins values, the source holds several entries; their conditions need not be identical. Identical values can stand only once. Records with an inconclusive call do not appear. Where a structure was tested more than once in an assay, its records may differ in their call. Calls of active or inactive are those of the source. How the source made its calls, unless noted: active means hit-call score of the fitted dose curve at least 0.9, where 1 is the maximum; inconclusive means response in the unintended direction; inactive means score below 0.9.

Experiments:
[1] = target: human Norepinephrine Transporter (NET), SLC6A2 (gene 6530) (UniProt P23975); test: NVS_TR_hNET: NovaScreen (NVS) Transporter Assay for human Norepinephrine Transporter (NET) (AID 2283377);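 further: cell-free membrane protein extracted from CHO cells expressing human NET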
Sequence of human Norepinephrine Transporter (NET), SLC6A2 (gene 6530) (P23975 whole entry, looked up): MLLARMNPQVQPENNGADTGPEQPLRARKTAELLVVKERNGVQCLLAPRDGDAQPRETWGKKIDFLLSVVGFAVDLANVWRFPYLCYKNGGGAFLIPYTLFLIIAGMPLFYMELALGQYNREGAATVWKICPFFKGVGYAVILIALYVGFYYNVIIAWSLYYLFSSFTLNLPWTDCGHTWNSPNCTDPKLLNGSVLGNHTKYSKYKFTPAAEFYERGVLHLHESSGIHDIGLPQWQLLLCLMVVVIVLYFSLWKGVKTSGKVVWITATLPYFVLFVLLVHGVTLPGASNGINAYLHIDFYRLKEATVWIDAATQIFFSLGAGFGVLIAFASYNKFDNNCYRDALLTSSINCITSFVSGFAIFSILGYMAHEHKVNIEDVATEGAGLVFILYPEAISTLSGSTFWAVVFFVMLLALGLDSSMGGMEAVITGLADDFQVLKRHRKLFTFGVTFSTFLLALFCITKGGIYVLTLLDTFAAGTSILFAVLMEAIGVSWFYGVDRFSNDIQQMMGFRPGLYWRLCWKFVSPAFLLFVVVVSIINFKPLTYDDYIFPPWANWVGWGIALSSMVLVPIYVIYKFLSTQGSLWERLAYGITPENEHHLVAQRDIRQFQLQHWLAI
Outline: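 Radioligand binding to human NET in cell-free CHO-derived protein preparations, read by filter-based scintillation counting 1 hour after dosing. Loss of signal versus DMSO baseline indicated displacement; primary screening in duplicate at 25 uM, actives then titrated.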

[2] = target: mouse Estrogen Receptor alpha (Era), Esr1 (gene 13982) (UniProt P19785); test: NVS_NR_mERa: NovaScreen (NVS) Nuclear Receptor Binding Assay for mouse Estrogen Receptor alpha (Era) (AID 2283378);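 further: hit means loss of bound radioligand signal relative to DMSO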
Sequence of mouse Estrogen Receptor alpha (Era), Esr1 (gene 13982) (P19785 whole entry, looked up): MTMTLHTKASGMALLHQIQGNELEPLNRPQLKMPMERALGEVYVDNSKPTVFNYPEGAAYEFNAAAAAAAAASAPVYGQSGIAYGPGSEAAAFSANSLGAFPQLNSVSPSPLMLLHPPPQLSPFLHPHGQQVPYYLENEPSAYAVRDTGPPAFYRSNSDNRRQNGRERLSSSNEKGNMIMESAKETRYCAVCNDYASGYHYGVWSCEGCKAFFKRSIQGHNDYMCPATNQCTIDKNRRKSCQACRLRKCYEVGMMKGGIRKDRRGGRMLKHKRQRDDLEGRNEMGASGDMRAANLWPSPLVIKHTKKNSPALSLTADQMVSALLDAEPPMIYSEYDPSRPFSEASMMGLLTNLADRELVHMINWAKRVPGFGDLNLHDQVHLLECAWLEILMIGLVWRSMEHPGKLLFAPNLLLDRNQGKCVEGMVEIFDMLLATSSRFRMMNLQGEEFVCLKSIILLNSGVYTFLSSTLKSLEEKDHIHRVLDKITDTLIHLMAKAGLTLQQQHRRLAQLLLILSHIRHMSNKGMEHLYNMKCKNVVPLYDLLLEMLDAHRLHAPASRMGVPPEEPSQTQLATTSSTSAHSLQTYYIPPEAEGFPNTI
Outline: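 Cell-free radioligand binding with extracted mouse Era protein; competitive displacement of radiolabelled ligand, read by filter-based scintillation counting 18 hours after dosing. Loss of signal versus DMSO baseline taken as binding; single screening concentration 25 uM, actives followed in concentration series.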

[3] = target: Estrogen receptor beta (Homo sapiens) (UniProt Q92731); test: OT_ER_ERbERb_1440: Odyssey Thera (OT) 24-hour HEK293T Protein-Complementation Assay for Estrogen Receptor-beta/-beta Homodimer (AID 2283380);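 further: fluorescence gain from ER beta LBD homodimer complementation read by laser scanning cytometry; scored as signal increase over DMSO baseline for both agonists and antagonists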
Sequence of Estrogen receptor beta (Homo sapiens) (Q92731 whole entry, looked up, the tested form may be a part): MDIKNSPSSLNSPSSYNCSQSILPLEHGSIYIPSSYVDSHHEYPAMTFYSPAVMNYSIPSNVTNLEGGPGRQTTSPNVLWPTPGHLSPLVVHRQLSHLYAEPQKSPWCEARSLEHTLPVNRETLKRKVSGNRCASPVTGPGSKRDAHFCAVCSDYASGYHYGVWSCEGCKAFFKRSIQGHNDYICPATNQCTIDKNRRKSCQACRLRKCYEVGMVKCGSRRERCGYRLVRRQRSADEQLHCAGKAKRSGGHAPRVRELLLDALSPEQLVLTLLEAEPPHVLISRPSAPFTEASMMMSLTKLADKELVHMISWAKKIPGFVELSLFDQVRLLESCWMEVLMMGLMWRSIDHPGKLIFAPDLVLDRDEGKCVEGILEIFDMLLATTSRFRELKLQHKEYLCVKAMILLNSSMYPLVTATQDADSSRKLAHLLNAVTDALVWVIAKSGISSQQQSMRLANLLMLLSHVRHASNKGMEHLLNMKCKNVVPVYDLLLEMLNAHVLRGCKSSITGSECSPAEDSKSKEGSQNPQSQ
Outline: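 HEK293T cells stably expressing human ER-beta LBD (aa 310-547) PCA homodimer pair, dosed 24 h; formaldehyde-fixed, Draq5-stained. Readout: increase in nuclear (agonist) or nuclear plus cytoplasmic (antagonist) fluorescence intensity versus DMSO, gain-of-signal fitting.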

[4] = target: Estrogen receptor (Homo sapiens) (UniProt P03372); test: OT_ERa_GFPERaERE_0480: Odyssey Thera (OT) 8-hour HeLa Transcription Induction Assay for Estrogen Receptor (AID 2283381; active means hit-call score of the fitted dose curve at least 0.9, where 1 is the maximum; inactive means score below 0.9)
Sequence of Estrogen receptor (Homo sapiens) (P03372 whole entry, looked up): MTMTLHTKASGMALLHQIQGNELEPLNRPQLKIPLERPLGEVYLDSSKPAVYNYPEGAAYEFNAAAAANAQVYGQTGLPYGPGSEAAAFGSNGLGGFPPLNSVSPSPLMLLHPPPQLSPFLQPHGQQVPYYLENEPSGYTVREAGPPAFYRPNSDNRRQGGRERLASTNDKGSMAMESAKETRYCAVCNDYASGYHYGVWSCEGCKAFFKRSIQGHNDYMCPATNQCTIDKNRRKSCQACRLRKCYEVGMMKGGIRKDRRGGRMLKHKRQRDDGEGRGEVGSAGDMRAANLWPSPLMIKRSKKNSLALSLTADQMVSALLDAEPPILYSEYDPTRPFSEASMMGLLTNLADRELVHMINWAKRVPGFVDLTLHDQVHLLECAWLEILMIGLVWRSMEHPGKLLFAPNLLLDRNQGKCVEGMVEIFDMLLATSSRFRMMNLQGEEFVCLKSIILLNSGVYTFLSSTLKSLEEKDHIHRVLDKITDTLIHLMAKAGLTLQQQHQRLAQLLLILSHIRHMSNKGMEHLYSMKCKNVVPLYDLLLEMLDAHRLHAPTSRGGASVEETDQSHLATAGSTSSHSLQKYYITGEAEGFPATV
Outline: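 Cells (HeLa) receive compound; after 8 h, reporter fluorescence is imaged and quantified by high-content analysis. Gain-of-signal relative to DMSO gives the endpoint.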

[5] = target: Retinoic acid receptor RXR-alpha (Homo sapiens) (UniProt P19793); test: OT_NURR1_NURR1RXRa_0480: Odyssey Thera (OT) 8-hour HEK293T Protein Complementation Assay for Nurr1/retinoid X receptor (RXR) (AID 2283385)
Sequence of Retinoic acid receptor RXR-alpha (Homo sapiens) (P19793 whole entry, looked up, the tested form may be a part): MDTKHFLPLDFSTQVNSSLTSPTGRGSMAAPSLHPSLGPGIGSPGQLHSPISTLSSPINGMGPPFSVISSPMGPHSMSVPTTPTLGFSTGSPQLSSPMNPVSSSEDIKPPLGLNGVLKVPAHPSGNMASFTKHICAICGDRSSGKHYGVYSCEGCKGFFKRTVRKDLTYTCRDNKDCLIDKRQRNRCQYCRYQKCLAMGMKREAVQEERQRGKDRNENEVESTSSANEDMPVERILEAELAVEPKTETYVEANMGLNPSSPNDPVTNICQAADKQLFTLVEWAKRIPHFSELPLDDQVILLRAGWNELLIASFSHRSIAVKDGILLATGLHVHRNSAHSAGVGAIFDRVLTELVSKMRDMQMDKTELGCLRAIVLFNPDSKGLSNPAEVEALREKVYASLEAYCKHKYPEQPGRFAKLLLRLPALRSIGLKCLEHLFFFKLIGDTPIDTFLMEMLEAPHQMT
Outline: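 Compounds are applied to HEK293T cells carrying Nurr1 and RXRα linked to reporter fragments. After 8 h, fluorescence intensity reports heterodimer formation, with DMSO as baseline.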

[6] = target: Retinoic acid receptor RXR-alpha (Homo sapiens) (UniProt P19793); test: OT_NURR1_NURR1RXRa_1440: Odyssey Thera (OT) 24-hour HEK293T Protein Complementation Assay for Nurr1/retinoid X receptor (RXR) (AID 2283386)
Outline: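 Measured as fluorescence from a reconstituted split reporter, this 24 h HEK293T complementation assay scores compound-induced gain of Nurr1/RXRα association relative to DMSO.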

[7] = target: Peroxisome proliferator-activated receptor gamma (Homo sapiens) (UniProt P37231); test: OT_PPARg_PPARgSRC1_0480: Odyssey Thera (OT) 8-hour Protein-Complementation Assay for Peroxisome Proliferator-activated Receptor Gamma / SRC-1 Co-activator (AID 2283387)
Sequence of Peroxisome proliferator-activated receptor gamma (Homo sapiens) (P37231 whole entry, looked up, the tested form may be a part): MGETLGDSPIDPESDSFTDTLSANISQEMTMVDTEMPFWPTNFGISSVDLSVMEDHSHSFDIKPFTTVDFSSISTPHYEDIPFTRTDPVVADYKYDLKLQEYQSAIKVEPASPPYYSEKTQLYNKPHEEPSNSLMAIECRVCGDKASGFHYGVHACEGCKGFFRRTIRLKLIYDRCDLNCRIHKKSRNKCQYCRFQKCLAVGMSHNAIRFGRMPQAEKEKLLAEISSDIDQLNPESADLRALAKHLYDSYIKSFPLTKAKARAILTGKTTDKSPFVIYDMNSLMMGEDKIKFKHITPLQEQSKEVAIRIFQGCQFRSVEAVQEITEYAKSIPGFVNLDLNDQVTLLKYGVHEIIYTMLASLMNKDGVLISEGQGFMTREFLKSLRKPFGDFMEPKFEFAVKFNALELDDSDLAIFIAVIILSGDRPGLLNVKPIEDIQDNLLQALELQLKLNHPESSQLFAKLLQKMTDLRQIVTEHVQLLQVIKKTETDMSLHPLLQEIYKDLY
Outline: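 Split-YFP (IFP1/IFP2) PPARg/SRC-1 reporter, HEK293T, 37 °C, 5% CO2; 8 h compound; formaldehyde fix + Draq5; high-content imaging, N/C ratio, ≥350 cells/image, positive direction vs DMSO.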

[8] = target: Peroxisome proliferator-activated receptor gamma (Homo sapiens) (UniProt P37231); test: OT_PPARg_PPARgSRC1_1440: Odyssey Thera (OT) 24-hour Protein-Complementation Assay for Peroxisome Proliferator-activated Receptor Gamma/ SRC-1 Co-activator (AID 2283388)
Outline: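 HEK293T cells transiently transfected with PPARg and SRC-1 fused via (Gly4Ser)2 linker to split Venus YFP fragments (IFP1/IFP2) were dosed 24 h; fixed, Draq5-stained, imaged at 488/635 nm; nuclear/cytoplasmic fluorescence ratio scored versus DMSO baseline, gain-of-signal.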

[9] = target: Agonist Androgen Response Element (ARE), AR (gene 367) (UniProt P10275); test: OT_AR_ARELUC_AG_1440: Odyssey Thera (OT) 24-hour CHO-K1 Luciferase Assay for Agonist Androgen Response Element (ARE) (AID 2283379)
Outline: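 Seed CHO-K1 cells; dose compounds for 24 h; add D-luciferin plus ATP in PBS; read luminescence. Signal increase relative to vehicle defines agonist activity, with at least 3 replicate wells per sample.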

[10] = target: Bile acid receptor (Homo sapiens) (UniProt Q96RI1); test: OT_FXR_FXRSRC1_0480: Odyssey Thera (OT) 8-hour HEK293T Protein-Complementation Assay for Farnesoid X receptor/SRC-1 Co-activator (AID 2283383)
Sequence of Bile acid receptor (Homo sapiens) (Q96RI1 whole entry, looked up, the tested form may be a part): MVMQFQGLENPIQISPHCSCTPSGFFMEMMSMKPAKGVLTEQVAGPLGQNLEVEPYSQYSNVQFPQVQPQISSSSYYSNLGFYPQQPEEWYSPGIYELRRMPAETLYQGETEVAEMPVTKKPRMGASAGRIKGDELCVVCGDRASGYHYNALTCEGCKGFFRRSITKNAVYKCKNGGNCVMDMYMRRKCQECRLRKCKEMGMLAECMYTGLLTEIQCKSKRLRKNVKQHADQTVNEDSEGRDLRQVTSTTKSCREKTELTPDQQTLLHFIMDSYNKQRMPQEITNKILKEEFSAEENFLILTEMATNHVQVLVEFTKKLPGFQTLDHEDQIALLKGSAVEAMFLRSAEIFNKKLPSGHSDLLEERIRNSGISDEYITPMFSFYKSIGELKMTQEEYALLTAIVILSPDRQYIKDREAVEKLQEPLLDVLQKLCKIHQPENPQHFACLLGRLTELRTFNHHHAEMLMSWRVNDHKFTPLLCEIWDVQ
Outline: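 Co-activator recruitment to FXR was measured in living HEK293T cells, where interaction of the two fused partners restored an active fluorescent reporter. Signal gain after 8 h treatment was referenced to DMSO.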

[11] = target: Bile acid receptor (Homo sapiens) (UniProt Q96RI1); test: OT_FXR_FXRSRC1_1440: Odyssey Thera (OT) 24-hour HEK293T Protein-Complementation Assay for Farnesoid X receptor/SRC-1 Co-activator (AID 2283384)
Outline: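 Cell-based binding reporter: interaction of FXR with SRC-1 brings reporter fragments together, giving a fluorescence signal read 24 h after dosing of HEK293T cells.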

[12] = target: rat Serotonin Transporter (SERT), Slc6a4 (gene 25553) (UniProt P31652); test: NVS_TR_rSERT: NovaScreen (NVS) Transporter Assay for rat Serotonin Transporter (SERT) (AID 2283375)
Sequence of rat Serotonin Transporter (SERT), Slc6a4 (gene 25553) (P31652 whole entry, looked up): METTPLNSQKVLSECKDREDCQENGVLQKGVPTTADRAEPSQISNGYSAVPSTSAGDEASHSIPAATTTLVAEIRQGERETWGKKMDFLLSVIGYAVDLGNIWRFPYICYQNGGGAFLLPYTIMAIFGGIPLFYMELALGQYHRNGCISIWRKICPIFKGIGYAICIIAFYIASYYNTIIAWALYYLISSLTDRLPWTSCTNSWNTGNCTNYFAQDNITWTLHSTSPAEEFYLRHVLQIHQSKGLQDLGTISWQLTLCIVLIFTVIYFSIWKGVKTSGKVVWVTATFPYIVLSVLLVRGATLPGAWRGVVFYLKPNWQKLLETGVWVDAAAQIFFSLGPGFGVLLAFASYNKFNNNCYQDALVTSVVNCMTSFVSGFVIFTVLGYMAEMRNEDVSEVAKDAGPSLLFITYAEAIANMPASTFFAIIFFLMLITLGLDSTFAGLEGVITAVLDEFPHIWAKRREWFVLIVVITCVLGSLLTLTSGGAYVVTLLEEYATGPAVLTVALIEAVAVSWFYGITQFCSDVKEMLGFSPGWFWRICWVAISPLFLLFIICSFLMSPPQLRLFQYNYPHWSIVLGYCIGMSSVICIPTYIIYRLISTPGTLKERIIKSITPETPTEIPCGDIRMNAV
Outline: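 Rat forebrain membranes were incubated with test chemical for 1 hour; radioligand binding to SERT was measured by filter-based scintillation counting. Primary screen ran in duplicate at 25 uM, with actives followed up in concentration series; DMSO served as negative control.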

[13] = target: Norway rat Vesicular Monoamine Transporter (VMAT2), neurotransmitter transporter, Slc18a2 (gene 25549) (UniProt Q01827); test: NVS_TR_rVMAT2: NovaScreen (NVS) Transporter Assay for Norway rat Vesicular Monoamine Transporter (VMAT2), neurotransmitter transporter (AID 2283376);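 further: actives lower the bound radioligand signal below the DMSO level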
Sequence of Norway rat Vesicular Monoamine Transporter (VMAT2), neurotransmitter transporter, Slc18a2 (gene 25549) (Q01827 whole entry, looked up): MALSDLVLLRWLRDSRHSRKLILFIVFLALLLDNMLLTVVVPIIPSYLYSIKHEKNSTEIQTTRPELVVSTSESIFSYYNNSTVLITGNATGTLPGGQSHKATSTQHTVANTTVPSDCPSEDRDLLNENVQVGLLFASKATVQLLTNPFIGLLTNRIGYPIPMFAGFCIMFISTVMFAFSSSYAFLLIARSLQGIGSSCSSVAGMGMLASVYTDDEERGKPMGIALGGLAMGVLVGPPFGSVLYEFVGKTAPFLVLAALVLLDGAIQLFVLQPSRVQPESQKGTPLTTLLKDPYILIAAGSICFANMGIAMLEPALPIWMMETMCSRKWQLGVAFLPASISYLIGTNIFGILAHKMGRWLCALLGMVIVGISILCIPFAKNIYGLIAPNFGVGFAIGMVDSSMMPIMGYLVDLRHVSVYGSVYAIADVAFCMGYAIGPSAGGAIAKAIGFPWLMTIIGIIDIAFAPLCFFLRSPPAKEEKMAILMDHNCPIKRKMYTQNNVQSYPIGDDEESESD
Outline: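 Rat forebrain tissue preparation used in a cell-free radioligand binding format; displacement read by filter-based scintillation counting 1 hour after dosing. Primary screen in duplicate at 25 uM, actives then run in concentration series; loss of signal versus DMSO baseline.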

[14] = CEETOX_H295R_11DCORT: CeeTox H295R High-throughput Steroidogenesis Assay for 11-Deoxycortisol (11DCORT) (AID 2283432; active means hit-call score of the fitted dose curve at least 0.9, where 1 is the maximum; inactive means score below 0.9;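 on AC50: 11-deoxycortisol secreted into the medium measured by LC-MS/MS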); settings: actives raise or lower the signal
Outline: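 Steroidogenesis in human H295R cells: 48 h chemical exposure after forskolin priming, 11-deoxycortisol measured by LC-MS/MS.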

[15] = CEETOX_H295R_OHPREG: CeeTox H295R High-throughput Steroidogenesis Assay for OH-Pregnenolone (OHPREG) (AID 2283434; active means hit-call score of the fitted dose curve at least 0.9, where 1 is the maximum; inactive means score below 0.9); settings: actives raise or lower the signal
Outline: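 Human adrenal H295R cells were prestimulated 48 h with 10 uM forskolin, then exposed 48 h to chemical in 0.1% DMSO. Medium 17alpha-hydroxypregnenolone was quantified by HPLC-MS/MS after MTBE extraction; bidirectional fitting versus DMSO baseline.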

[16] = CEETOX_H295R_OHPROG: CeeTox H295R High-throughput Steroidogenesis Assay for OH-Progesterone (OHPROG) (AID 2283435; active means hit-call score of the fitted dose curve at least 0.9, where 1 is the maximum; inactive means score below 0.9;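 on AC50: 17alpha-hydroxyprogesterone secreted into medium measured by HPLC-MS/MS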); settings: actives raise or lower the signal
Outline: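 Secreted 17alpha-hydroxyprogesterone is read by tandem MS from media of forskolin-primed H295R cells dosed with chemical for 48 h. Activity is fitted in both directions against DMSO baseline; cytotoxic concentrations are re-tested diluted.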

[17] = CEETOX_H295R_CORTIC: CeeTox H295R High-throughput Steroidogenesis Assay for Corticosterone (CORTIC) (AID 2283437; active means hit-call score of the fitted dose curve at least 0.9, where 1 is the maximum; inactive means score below 0.9;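 further: corticosterone secreted into medium quantified by mass spectrometry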); settings: actives raise or lower the signal
Outline: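 H295R cells were prestimulated 48 h with 10 uM forskolin, then exposed 48 h to test chemical in 0.1% DMSO. Medium corticosterone was MTBE-extracted and quantified by HPLC-MS/MS; bidirectional fit versus DMSO baseline.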

[18] = CEETOX_H295R_CORTISOL: CeeTox H295R High-throughput Steroidogenesis Assay for Cortisol (AID 2283438; active means hit-call score of the fitted dose curve at least 0.9, where 1 is the maximum; inactive means score below 0.9;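 further: cortisol secreted into medium quantified by LC-MS/MS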); settings: actives raise or lower the signal
Outline: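 Human adrenocortical H295R cells (passage ≤10) received test chemicals for 48 h after forskolin priming. Secreted cortisol was measured by LC-MS/MS.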

[19] = target: Estrogen receptor (Homo sapiens) (UniProt P03372); test: OT_ERa_GFPERaERE_0120: Odyssey Thera (OT) 2-hour HeLa Transcription Induction Assay for Estrogen Receptor (AID 2283382)
Outline: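 Measures ESR1 pathway reporter gain-of-signal in HeLa cells after a 2-hour treatment, detected as fluorescent protein induction by microscopy, DMSO as baseline.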

[20] = CEETOX_H295R_ANDR: CeeTox H295R High-throughput Steroidogenesis Assay for Androstenedione (ANDR) (AID 2283436; active means hit-call score of the fitted dose curve at least 0.9, where 1 is the maximum; inactive means score below 0.9); settings: actives raise or lower the signal
Outline: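 H295R human adrenal cells (passages ≤10) were exposed to test chemicals for 48 h; androstenedione in medium was MTBE-extracted and quantified by HPLC-MS/MS against a 7-point standard curve. Bidirectional fitting used DMSO as baseline.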

Measured: AC50

CCOC(=O)Nc1cccc(OC(=O)Nc2ccccc2)c1
active: [1] 3.25 µM
inactive: [2] | [3] | [4] | [5] | [6] | [7] | [8]

O=C1C2(Cl)C3(Cl)C4(Cl)C(Cl)(Cl)C5(Cl)C3(Cl)C1(Cl)C5(Cl)C24Cl (stereo not given)
active: [1] 1.57 µM and 1.82 µM and 869 nM | [10] 10.7 µM | [11] 10.8 µM
inactive: [9] | [7] | [8]

CCN1CCC2(CC1)COc1cc3c(cc12)N(C(=O)c1ccc(-c2ccc(-c4nnc(C)o4)cc2C)cc1)CC3
active: [12] 7.6 µM | [1] 10.1 µM | [2] 0.174 µM
inactive: [9] | [3] | [4] | [7] | [8]

CC(=[OH+])/C=C(/C)[O-].CC(=[OH+])/C=C(/C)[O-].CC(=[OH+])/C=C(/C)[O-].[Fe]
inactive: [13]

Nc1ccc(-c2ccc(N)c(Cl)c2)cc1Cl
active: [1] 3.04 µM
inactive: [14] | [15] | [16] | [17] | [18]

CC(C)(C)CC(C)(C)c1ccc(O)cc1
active: [1] 11.7 µM | [3] 1.04 µM and 593 nM and 1.02 µM | [10] 11.2 µM | [5] 11.3 µM and 11.2 µM | [6] 11.2 µM
inactive: [13] | [9]

COc1cc(-c2ccc(N)c(OC)c2)ccc1N
active: [1] 10.3 µM and 7.7 µM | [6] 67.1 µM and 41.3 µM and 50 µM | [15] 82.6 µM | [16] 1.9 µM
inactive: [5] | [6] | [7] | [8] | [15] | [16]

O=[N+]([O-])c1ccc2c3c(cccc13)CC2
active: [12] 18.2 µM

O=C(CCl)CCl
inactive: [2]

Cc1cc(Cl)ccc1O[C@H](C)C(=O)O
inactive: [1]

COP(=S)(OC)Oc1ccc(S(=O)(=O)N(C)C)cc1
inactive: [13]

Oc1c(I)cc(I)cc1I
active: [1] 25 µM

C=CC(=O)OCCCCCC(C)C
inactive: [2] | [9] | [3] | [4] | [10] | [11] | [7] | [8]

CCCCCCCCC(=O)NCc1ccc(O)c(OC)c1
inactive: [13] | [14] | [15] | [16] | [17] | [18]

CC(C)(C)c1cc(O)ccc1O
inactive: [4] | [10] | [5] | [6] | [7] | [8]
active: [1] 13.8 µM | [11] 62.2 µM | [5] 69.5 µM

Nc1ccc(Cl)cc1C(=O)c1ccccc1
active: [1] 12 µM

Clc1ccc(COC(Cn2ccnc2)c2ccc(Cl)cc2Cl)cc1 (stereo not given)
inactive: [2] | [3] | [7] | [8]
active: [4] 63.8 µM | [5] 11.2 µM | [6] 11.6 µM

CC(=O)[O][Hg][c]1ccccc1
inactive: [9] | [3] | [7] | [8]
active: [1] 0.212 µM | [4] 4.11 µM | [19] 12 µM | [11] 0.2 µM | [6] 0.266 µM

CCCCC(CC)CO[N+](=O)[O-] (stereo not given)
inactive: [13]

O=C(O)C(Cl)(Cl)Cl
inactive: [13] | [5] | [6] | [7] | [8]

COP(=S)(OC)Oc1cc(Cl)c(Cl)cc1Cl
inactive: [1]

CCOP(=S)(OCC)SCSP(=S)(OCC)OCC
active: [3] 17.5 µM | [14] 18.6 µM | [15] 14.9 µM | [16] 1.73 µM
inactive: [1] | [4] | [5] | [7] | [8] | [17] | [18]

CC(C)(OO)c1ccccc1
active: [4] 35.3 µM
inactive: [1] | [19] | [7] | [8]

NC(=S)Nc1ccccc1
active: [1] 15.4 µM

C=C(C)C(=O)[O][Sn]([CH2]CCC)([CH2]CCC)[CH2]CCC
inactive: [3] | [4] | [11] | [7] | [8]
active: [12] 4.15 µM | [13] 4.76 µM | [1] 0.376 µM | [2] 9.68 µM | [8] 0.0287 µM

COc1cccc(C=O)c1
inactive: [13]

Cn1sc(Cl)cc1=O
inactive: [3] | [4] | [19] | [10] | [11] | [5] | [6] | [7] | [8]
active: [1] 1.59 µM

CCOP(=S)(OCC)Oc1nc(Cl)c(Cl)cc1Cl
active: [10] 35.1 µM | [11] 76.4 µM | [5] 83.4 µM and 71 µM | [6] 85.3 µM | [14] 94.9 µM | [15] 80.5 µM | [20] 60.7 µM | [18] 81.6 µM
inactive: [2] | [9] | [3] | [4] | [6] | [7] | [8] | [16] | [17]

O=C(Cl)c1ccc(Cl)cc1
inactive: [13] | [1]
